Test in all cases: pooled miR-30 sensor sort-seq; sequence = guide strand
What all share (conditions): shRNA

Assay [1] concerns the target TRMT1.
Assay [2] deals with TRPM3.
The target of assay [3] is TSC1.
Assay [4] addresses TTLL3.
Assay [5] deals with TUBB2B.
Assay [6] addresses TULP4.
Assay [7] concerns the target TUBAL3.
Assay [8] deals with TUBGCP5.
Assay [9] addresses TXLNG.
For assay [10], the target named is UMOD.
Assay [11] deals with UNC5A.
Assay [12] concerns the target ULK1.
The target in assay [13] is UNC5D.
Also: reference of the scale not given here.

With TCTCTGATAGTCGCTCCCGTTT, the sensor-assay potency score (higher = more potent) in [1] was -1.66.
As to TTTGTCTTTCATATTGACCGAA, in assay [2], the sensor-assay potency score (higher = more potent) is -0.0309.
For the sequence TTTCTCATTCTGAAGCACGGAG, the sensor-assay potency score (higher = more potent) in assay [2] was -0.126.
Regarding TTCTCTTGTAACTTCAACTGAT, the sensor-assay potency score (higher = more potent) in [3] worked out at 0.432.
With TTGGATTGTAAAGATCTTCTTC, in [4], the sensor-assay potency score (higher = more potent) was determined as 0.486.
In turn, TCGTTGTCAATGCAGTAGGTTT displayed a sensor-assay potency score (higher = more potent) in assay [5] of -1.57.
In the case of TTCATTGTAGTAAACATTGATT, the sensor-assay potency score (higher = more potent) in assay [5] was -0.873.
Still for that read-out and setting: the value for TAACCGAATCCATCGTGCCTGG was -0.853.
Turning to TAAATTAATATAGTCCATGGAA, in assay [6], the sensor-assay potency score (higher = more potent) is -0.711.
Sequence TTCTCTGAGGTACCAGTGCAGA gave a sensor-assay potency score (higher = more potent) in assay [7] of -1.43.
Turning to TATTGTAGTATCATTATTGATG, the sensor-assay potency score (higher = more potent) in [8] is -0.448.
For the sequence TTCTTCTGCTCGGCTGTCCAGG, in assay [6], the sensor-assay potency score (higher = more potent) is -0.627.
For ATGCAGTAGGTTTCATCTGTGT, the sensor-assay potency score (higher = more potent) in assay [5] was -0.689.
The sequence TTTGTCAGCAGAGACGATGGGG came in with a sensor-assay potency score (higher = more potent) in [7] of 0.442.
TTAATCTCTTCCAACTAGCAGC returned a sensor-assay potency score (higher = more potent) in assay [8] of -0.324.
The same measure, in the same setting: the value for TGGATCATGAACATCATCCAGT was -0.749.
As to TTTTATAGATTACTGCACCGAG, the sensor-assay potency score (higher = more potent) in assay [6] came to 0.0761.
TGCATTTTCCAGCTGATCCTGT: the sensor-assay potency score (higher = more potent) in [7] is -0.383.
TTGATCTTGTTCTTCTAACGGT came in with a sensor-assay potency score (higher = more potent) in [8] of 0.145.
Still for that read-out and setting: the value for TTTGTGGCTGTTGACATCCAAG was -1.62.
In [5], TTCCACCAGCTGGTGGACCGAG registered a sensor-assay potency score (higher = more potent) of -1.21.
As to ATGCTCATCACTGATGACCTCC, in [5], the sensor-assay potency score (higher = more potent) was -0.227.
As to TAAACTATGAGGAAACTGGGAG, the sensor-assay potency score (higher = more potent) in assay [8] turned out to be 0.101.
For TTGTAGAACTTGACCATGGCAC, in assay [6], the sensor-assay potency score (higher = more potent) worked out at 0.0563.
The sequence ATCTCTTCCAACTAGCAGCTTT registered a sensor-assay potency score (higher = more potent) in assay [8] of -0.582.
Turning to TAAACATTGATTCTCTCCAGCT, in assay [5], the sensor-assay potency score (higher = more potent) is -0.472.
In turn, TACAACTCTATACAGTATCTAC gave a sensor-assay potency score (higher = more potent) in assay [8] of -0.752.
As for TAGATAGACGTGAACTATCTTC, the sensor-assay potency score (higher = more potent) in assay [8] was -0.283.
As for TTCAATTAGGTCTACATTCAAG, the sensor-assay potency score (higher = more potent) in assay [7] was -1.3.
Same read-out and setting: the value for TTGTCCACCATGAAGGTACAGT was -0.604; that for TAACTTGACATTCATTTGCACC was -1.19.
Turning to TAGTAAACATTGATTCTCTCCA, in assay [5], the sensor-assay potency score (higher = more potent) stood at 0.0212.
The sequence TAGACCGAGAACTCCAGCTTAG had a sensor-assay potency score (higher = more potent) in [7] of -0.779.
For the sequence TTCAAGCACACATCCACTGGGG, in assay [6], the sensor-assay potency score (higher = more potent) is 0.492.
AACATTGATTCTCTCCAGCTGC: in assay [5], the sensor-assay potency score (higher = more potent) is -0.381.
As to TTAAGAGAGACGTAAACCCTGA, in assay [7], the sensor-assay potency score (higher = more potent) is -0.309.
As for ATTGTTGGCAGCATCCTCCTTT, the sensor-assay potency score (higher = more potent) in [7] turned out to be 0.0651.
The sequence TTGAAATTTATCCTCTGTGGAG had a sensor-assay potency score (higher = more potent) in [6] of -0.662.
Same read-out and setting: the value for TACAGCTGTCGTCTGGTTGGTC was -0.0173.
Consider TTTTTCTGCAGTACTAACCAGT, for which the sensor-assay potency score (higher = more potent) in [8] was -0.246.
As to GTAAACATTGATTCTCTCCAGC, in [5], the sensor-assay potency score (higher = more potent) is -1.79.
Sequence TCCATGGTAACTGCCAGTGGGG came in with a sensor-assay potency score (higher = more potent) in [5] of -1.71.
TAACGGTGTCCTGTCTACCTGA: the sensor-assay potency score (higher = more potent) in assay [8] was -0.629.
Regarding TTCTGTTTTGATCTTGTTCTTC, in [8], the sensor-assay potency score (higher = more potent) worked out at 0.0443.
As to AACACGAAATTGTCTGGTCTGA, in assay [5], the sensor-assay potency score (higher = more potent) was -0.953.
Turning to TTGCACTCTGAATCTTGCTGAC, in assay [9], the sensor-assay potency score (higher = more potent) is 0.000943.
In assay [10], TTTCATTCCTCGTCAACACTGT registered a sensor-assay potency score (higher = more potent) of 0.582.
TCTCATAGATCTTCCCTCGGGG: in [11], the sensor-assay potency score (higher = more potent) is -0.279.
On to TTGCGGGAGAACTCGAACTTGC, for which the sensor-assay potency score (higher = more potent) in [12] is -0.945.
In turn, ATCAAGAGAACATTCAACCAGG came in with a sensor-assay potency score (higher = more potent) in [12] of -0.0767.
TTGAGGATCATGGCTGTGGGGC came in with a sensor-assay potency score (higher = more potent) in [11] of -1.23.
Sequence TTTGTGATGACACAGTACCCAC registered a sensor-assay potency score (higher = more potent) in assay [13] of -1.26.
Turning to TTAAGGGACAGCTTCGGCCGGG, the sensor-assay potency score (higher = more potent) in [11] was -0.139.
In assay [10], TCGATTTGCAGTCCTCGTCTAT displayed a sensor-assay potency score (higher = more potent) of -0.657.
In turn, TTGGTGAGCTGGAACTTGGGGC yielded a sensor-assay potency score (higher = more potent) in assay [11] of -0.337.
Same read-out and setting: the value for TTACTCTTCCACAGGGAGCTGG was -0.541.
TAGTTGAGTCTCTAGTGTGTGG displayed a sensor-assay potency score (higher = more potent) in assay [10] of -0.521.
TTCCTCGTCAACACTGTCCCAC: the sensor-assay potency score (higher = more potent) in assay [10] stood at 0.0538.
Consider TTGAAGAAGATCTGCGTGGCGG, for which, in [11], the sensor-assay potency score (higher = more potent) was -0.341.
On the same count and under the same terms, the value for TAGATCTCATAGATCTTCCCTC was -0.268.

These data come from the OligoGym collection.
